Test results from the supplement of paper PMC6555819.

Legend:
Test in all cases: PBM binding z-score (relative to random genomic background probes); higher = stronger binding; sequences stand for … in GC…GCGATTGACAGCGTAGAATGAAGG
[1] = tested on: RARb homodimer (NR concentration 270 nM)
Outline: (§1)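 On custom Agilent 4×180K arrays, double-stranded probes with 34-nt variable regions carried direct-repeat seeds, single-nucleotide variants, half-site ablations or random human genomic background. Ligand-free nuclear receptor dimers were applied for 1 h, and binding was read with antibodies against each partner (one per run). Binding z-scores come from regression-normalized fluorescence, with the random background probes as reference.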

[2] = tested on: RARg:RXRa (NR concentration 270 nM, RXRa partner concentration 90 nM)
Outline: as §1

[3] = tested on: RARg homodimer (NR concentration 270 nM)
Outline: as §1

[4] = tested on: RXRa DBDmut IVT, anti-RXR (DBD mutation: RXRa K156A/R161A, NR concentration 90 nM)
Outline: as §1

[5] = tested on: RXRa homodimer (NR concentration 180 nM)
Outline: as §1

[6] = tested on: THRa:RXRa (NR concentration 90 nM, RXRa partner concentration 90 nM)
Outline: as §1

[7] = tested on: THRa homodimer (NR concentration 90 nM)
Outline: as §1

[8] = tested on: VDR:RXRa (NR concentration 270 nM, RXRa partner concentration 90 nM)
Outline: as §1

[9] = tested on: VDR homodimer (NR concentration 270 nM)
Outline: as §1

Sequence	PBM binding z-score [1]	PBM binding z-score [2]	PBM binding z-score [3]	PBM binding z-score [4]	PBM binding z-score [5]	PBM binding z-score [6]	PBM binding z-score [7]	PBM binding z-score [8]	PBM binding z-score [9]
CGTCAAAGTTCAAGGTAACGTCACAGAAAGCAGC	4.13	5.4	6.15	4.55	4.78	3.12	1.48	3.96	3.12
TCTATTAGTTTATTAGGGCAACCGAAACAGCGGA	1.56	1.15	1.09	1.92	0.82	1.54	1.62	1.03	1.29
TAGCCTAGGTCAGGGGCCAGTATACCACGCGAAC	2.47	3.16	3.82	-0.891	2.16	1.91	0.583	0.706	-0.245
CGTCAAAGTTCAACAAAGGTAACGTAAAGCACGC	4.37	5.63	6.4	4.53	4.82	4.66	0.367	4.46	3.16
ACTATTAGTTGAGACGAGGGCTACCGATAGGTTG	-0.26	0.564	0.518	0.406	0.235	0.224	-0.838	-0.103	-0.209
CCTTTCGGGTCACTCCAGGTTATAGCATCGGAGT	3.43	4.46	4.55	2.36	4.03	5.16	3.18	4.19	1.87
ATCTCTAGGTAAGACTCGGTTCAGTGAAGAACGC	0.578	0.12	0.211	0.708	0.162	0.549	0.875	1.05	2.06
GCTTGTAGATCAGGGTTAAGAAAGACTAAGCTAA	0.053	0.416	0.152	0.053	0.823	0.939	-0.435	0.179	0.148
ATATGTAGGTTATCGGGTCATTCCGTTTGCGCAT	3.06	3.32	2.35	1.67	3.38	3.36	2.82	3.86	3.21
CCTGCTAGGTCAATGGTGAGCTAAAGCAGCTCGC	1.97	3.3	4.12	1.62	1.56	1.77	0.113	0.217	-0.465
CAAACTAGCTCACGAAAGGTCAAAGTCGAATGAC	4.81	5.46	5.04	1.31	6.26	3.62	0.952	4.32	2.53
TGAATAAGGTTAAAGATCAGGGAACGTGGCGTCG	1.04	2.51	1.72	0.599	3.39	2.48	0.616	1.37	0.301
TCGGCTAGGTCAACGATGGTCAGCTAATCTGCTA	3.12	4.15	5.22	0.991	2.56	2.96	0.739	1.73	0.189
CGAACTAGGTCATCCAGGACAGTGAATACATTGA	3.06	4.04	4.85	2.52	2.79	3.59	1.84	4.73	1.96
GCATATAGGTAATACAAGGTGATAGTCCGATTGT	-0.0222	0.537	0.59	0.172	0.526	3.48	0.413	-0.0322	-0.123
GCTAGTTGGTCAGCAAAAGGTCACACACCGGTCG	5.34	5.94	5.62	-0.0302	6.14	3.41	1.55	4.13	1.55
TCTTGTAGAGCAAGCAGGTTAAGAAAGCCTGAGT	-0.297	-0.441	-0.538	-0.187	-0.0799	-0.2	-1.05	-0.323	-0.461
GCTTGTAGATCAAGGTTAATAAAGACTAAGCTAA	0.0389	0.0476	0.168	-0.167	0.452	1	-0.489	-0.00898	-0.152
GCTGCTAGGTCAGGTTGGTCATCTAACGGGTACG	2.84	2.81	3.9	0.588	1.18	1.94	0.942	1.25	0.689
TAGCCTAGGTCAGATCGGACCAGTATACGCTATA	1.86	2.7	3.46	-0.00524	1.46	2.55	-0.155	0.34	-0.597
AGAATGAGGTGATACGTAGATCAGGGAAGAAAGT	0.297	0.451	0.546	-0.351	0.719	1.57	0.357	-0.0206	-0.382
CGTCCAAGGTCTGCAGGTCAGTGAAAGCGACGTG	2.06	1.26	1.8	0.0779	0.794	1.12	-0.0329	-0.117	-0.462
GGAACGAGGGCATTCGAGTTGACAGCATGGCGAT	0.801	1.2	1.69	3.06	0.845	3.83	-0.733	3.41	2.99
CTACCAAGGTGGACAAGGTCGTTGATTACTATTC	1	0.429	0.319	0.874	0.711	1.81	0.933	3	1.68
TAGCCTAGGTCATACGGGCCAGTATAGTGTCGGC	2.87	3.74	4.43	0.941	3.22	2.92	0.814	3.08	0.783
ATCTCTATGTAACCAAGTTCAGTGAATGCCGAAC	1.28	0.518	0.659	0.924	0.314	0.659	0.156	2.22	2.31

Sequence	PBM binding z-score [1]	PBM binding z-score [2]	PBM binding z-score [3]	PBM binding z-score [4]	PBM binding z-score [5]	PBM binding z-score [6]	PBM binding z-score [7]	PBM binding z-score [8]	PBM binding z-score [9]
CAGAGTAGGTTATGGGGCATTCAGGCAACGGTGA	1.24	0.814	0.945	-0.321	0.947	0.691	0.428	0.214	0.315
TGTCAAAGTTCAAAGGTAACATAAGTATCCACAC	3.83	6.56	6.03	4.43	6.86	3.53	0.27	5.14	4.17
ATATGTAGGTTACATCCGGGTCATTCATGCTATG	2.82	3.6	2.21	1.42	2.93	3.61	2.46	4.1	3.43
CCTCGGAGGACGGAAGGTCAGAGCTGTCCGCTTT	2.97	2.49	2.14	-0.0504	1.69	1.94	-0.304	0.873	-0.0606
CCTTACGGGTCACTGACAGGTTATAGCCTTTGGA	3.15	5.69	4.21	2	4.83	2.9	0.294	3.77	1.14
ACTAGCAGGCCAAGGGTCCCTCAAGATTAGTCCG	0.0685	-0.0773	-0.0696	-0.495	-0.0168	-0.255	-0.726	-0.454	-0.484
CAAACTAGGTCACCGCAAGGTCAAAGTCCGCATG	5.35	8.07	7.32	2.61	6.15	4.68	4.38	6.39	4.3
TAGCCTAGGTCATTGGGCCAATATAGTACGCATC	2.88	4.02	3.84	1.41	2.93	2.91	1.2	2.33	1.1
GCGTACGGGTCAAAGGTTATAGCATGAATAGAAT	3.14	6.99	4.57	1.83	9.61	3.78	-0.479	5.59	1.08
CGTCCAAGGTCAGAGAGGTCAGTTAATGCCGAGT	5.24	6.43	7.24	3.83	5.63	4.39	2.8	7.74	6.29
CCTGCTAGGTCTTGGTCAGCTAATCTACAGTATG	0.408	-0.194	-0.144	0.336	-0.394	-0.178	-0.108	-0.434	-0.656
CGTCAAAGTTCAAGATAACGTAACAGAAAGCAGC	3.44	5.28	6.09	4.52	4.34	1.72	-0.18	3.2	3.57
GCATATAGGTGATACAAGGTGAAAGTCCGATTGT	0.997	0.873	0.702	0.341	0.856	4.24	0.943	0.445	0.0464
ATCTTTAGGTAAAGTTCAGTGAAAGATCGATAGA	2.48	1.99	2.45	1.71	1.15	1.52	0.0896	1.7	1.95
CCTGGTAGGTCAATGGTCAGCTAAAGCAGCTCGC	2.92	3.75	4.04	0.676	2.66	1.56	0.243	1.33	0.307
GCATATAGGTAATACAAGGTGAAATTCCGATTGT	0.44	0.518	0.637	0.228	0.614	4.06	0.848	0.179	0.0965
GATACAGGGTCAAGGCCAGAGTTCGCGTATTGAT	4.11	5.64	5.19	2.9	6.18	3.64	1.21	5.31	4.76
CCAACTGGGGCAAGGTTACCATAACGCACAGCCA	1.51	0.917	1.56	-0.0848	1.13	1.4	0.42	0.166	-0.0492
TCATACAGGTAAATGCTAGGTGAAAGTCCGATCT	0.654	0.462	0.278	1.48	0.593	1.47	0.878	0.69	0.146
TCGAGTAGGTTAATCGGGGCATTCAGCCAACATA	0.592	0.49	0.334	0.443	0.518	1.99	-0.373	3.59	0.184
TCATATAGGTAAACAGGTGAATGTCCGTAAGTTA	0.605	0.347	0.272	1.27	1.03	0.567	0.511	0.948	0.283
CCTAGTTGGTCAGGAGGACACACACCGGATATGA	1.58	1.2	1.73	-0.252	0.276	1.28	1.43	0.204	0.975
CCTAGCAGGCCAATCTGTGTCACTCAAGGCTTGA	0.114	-0.172	0.279	0.249	-0.389	0.791	-0.64	-0.331	-0.327
ATCGAAAGCTCGAAGGTGAGTATACCCACCCGAA	-0.378	-0.032	0.202	-1.19	0.158	-0.167	-1.04	-0.463	-0.249
TCATATAAGTAAACAGGTGAAAGTCCGTAAGTTA	0.596	0.357	0.421	2.12	0.907	0.674	0.549	1.28	0.857
GGAACGAGGGCACGTTGATAGCAGAGTTTGATGG	1.27	1.53	2	2	0.885	1.41	0.0368	0.909	1.03
